# According to the supplement of paper PMC6555819:
# Tests used:
# Test in all cases: PBM binding z-score (relative to random genomic background probes); higher = stronger binding; sequences stand for … in GC…GCGATTGACAGCGTAGAATGAAGG
# [1] = system: RARb homodimer (NR concentration 270 nM)
# Method in brief: (§1)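 Binding z-scores were set against random background probes. The data came from custom Agilent 4×180K protein-binding microarrays carrying double-stranded probes with 34-nt variable regions, incubated 1 h with ligand-free nuclear receptor dimers. Partner-specific antibodies detected binding, and scanned fluorescence was regression-normalized.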
# [2] = system: RARg:RXRa (NR concentration 270 nM, RXRa partner concentration 90 nM)
# Method in brief: as §1
# [3] = system: RARg homodimer (NR concentration 270 nM)
# Method in brief: as §1
# [4] = system: RXRa DBDmut IVT, anti-RXR (DBD mutation: RXRa K156A/R161A, NR concentration 90 nM)
# Method in brief: as §1
# [5] = system: RXRa homodimer (NR concentration 180 nM)
# Method in brief: as §1
# [6] = system: THRa:RXRa (NR concentration 90 nM, RXRa partner concentration 90 nM)
# Method in brief: as §1
# [7] = system: THRa homodimer (NR concentration 90 nM)
# Method in brief: as §1
# [8] = system: VDR homodimer (NR concentration 270 nM)
# Method in brief: as §1
Sequence,PBM binding z-score [1],PBM binding z-score [2],PBM binding z-score [3],PBM binding z-score [4],PBM binding z-score [5],PBM binding z-score [6],PBM binding z-score [7],PBM binding z-score [8]
TCATATAGATAAACAGGTGAAAGTCCGTAAGTTA,0.615,0.467,0.388,1.94,1.33,0.561,0.191,0.676
CAAACTAGTTCACAGAGGTCAAAGTCCGTGCGTA,4.92,6.03,5.68,3.93,6.83,4.01,1.93,7.92
CGTCCAAGGTCATAGGAAGTCAGTGAAGACAGAT,3.7,5.5,5.7,3.77,5.28,3.81,2.31,2.43
ATCTCTGGGTAAAAGTTCAGTGAATCCCGAGGAT,2.6,2.36,2.45,0.812,1.69,0.969,-0.0851,1.53
CGAACTAGGTCATCCAGGACAGTTAATACATTGA,3,3.93,4.66,2.41,2.99,3.54,2.15,2.37
ATCGAAAGGTCGACGAAGTGAGTATACACCGTTT,2.14,3.86,3.83,0.645,3.75,1.79,-0.48,0.3
CCTTCCGGGTCAAGGTTATAGCACGGGTGGTACG,3.39,4.76,4.46,0.695,4.97,3.73,2.35,1.72
CGTCCAAGGTCAGAGAGGTCAGTAAATGCCGAGT,5.22,5.95,7.02,3.45,5.43,4.24,2.87,5.99
TCATATGGGTAAAGGTGAAAGTCGAACGATATGA,1.36,1.41,0.964,0.352,2.08,1.24,-0.573,-0.341
ACTAGCAGGCCAACTTTGGGTCACTCAAACAAAG,2.34,2.46,1.61,-0.27,0.885,2.62,1.19,0.371
CCCGACAGGTGAGAAGGTAACTCAGCCTCGATTA,0.604,0.562,0.328,-0.142,0.298,0.229,0.474,-0.11
TCGAATAGGTTAGGGGCATTCAGAATGGCGTCGA,1.08,0.753,0.9,1.19,1.15,0.948,0.436,0.995
TTACCAAGGTTAGCTGAGGTCGTTGATCCAACTC,2.06,1.68,1.41,0.854,1.84,5.01,2.13,2.87
GCATATAGGTAATACAAGGTGCAAGTCCGATTGT,-0.0695,0.291,0.14,0.314,0.27,1.52,-0.516,0.533
TCTTGTAGAACAACAGGAGGTTAAGAAAGATCGA,0.958,0.377,0.286,0.511,0.875,0.726,-0.422,-0.182
CCTTACGGATCACTCCAGGTTATAGCATCGGAGT,0.563,0.297,0.583,0.552,0.224,3.06,0.842,0.677
CCTATTAGTTGACCAAAAGGGCAACCGAAGCTCG,3.11,2.31,1.84,0.787,1.09,0.99,0.0968,0.7
TCTGCTAGGTCAGTTAGTCAGCTAACGAGCTGCC,1.99,2.4,3.3,0.561,0.813,0.906,-0.364,-0.726
ATCGAAAGGTCGTCAGGTGAGTATACAGAAAGGC,2.67,4.34,3.83,2.04,4.71,3,1.33,1.8
ATCTATAGGTAACAAGTTCAGTGAAAGAGAGGAC,2.01,1.61,1.59,1.56,1.19,1.33,0.91,2.47
ACAGACAGGTGAGTGATGGTAACTCAGCTGGACG,-0.167,0.351,0.407,-0.204,0.27,-0.225,-0.414,-0.122
ATATGTAGGTTACCTCCGGGTCATTCAGGCTATG,3.04,4.19,2.43,0.792,3.8,3.78,2.66,2.02
AGAATGAGGTTATACTTAGATCAGGGAAGAAAGT,0.8,1.56,1.14,1.87,1.87,1.96,0.882,0.999

Sequence,PBM binding z-score [1],PBM binding z-score [2],PBM binding z-score [3],PBM binding z-score [4],PBM binding z-score [5],PBM binding z-score [6],PBM binding z-score [7],PBM binding z-score [8]
GCGACTGGGGCAAAGCAGGTTACCAGAAGGTTGG,1.32,0.622,0.806,-0.155,0.313,2.87,-0.356,-0.376
AGATGTAGGTTAGCTGGGGTCATTCAGACTAGGC,3.53,3.96,2.72,1.78,5.24,5.05,3.03,4.8
AGCTCTAGGTAAAGTTCAGTGAAAGATCGATAGA,2.32,1.94,2.58,1.43,0.97,0.941,-0.0509,1.6
TCGAGTAGGTTACTAATGGGGCATTCAGCTTTCT,0.14,0.367,0.0579,0.272,0.291,-0.11,-0.967,-0.245
TACCCTAGGTCATGCGGGCCAGTATAGTGTCGGC,3.28,4.07,4.89,0.8,3.33,3.18,1.48,1.26
TAACCTAGGTCATGGGCCAGTATACCACGCGAAC,3.63,5.07,5.12,1.07,4.02,3.3,1.87,1.35
CCTACTGGGCCAAAAAGGTCATTTATGCCGATAA,4.03,4.11,3.43,0.766,4.35,2.85,0.395,2.46
AGTCAAAGTTCAGGACGCGGTAACGTAAAGCACG,3.04,4.4,4.94,2.98,2.78,2.74,1.23,1.79
CAAACTAGGTCACCGAGGTCAAAGTCCGTGCGTA,5.47,6.99,7.18,3.46,7.09,4.93,4.37,7.68
TCAGACAGGTGAAGGTAACTCGGGTACGCAGTCG,1.04,0.783,0.664,1.16,1.23,1.66,0.72,0.873
TCGAGTAGGTTAGTCGGGGCGTTCAGCCAACATA,-0.146,-0.702,-0.632,0.213,-0.538,0.808,-0.254,-0.484
CAAAGTAGGTCAAAGGTCAAAGTCGAGCCAACCA,5.32,8.87,7.72,3.17,10.4,4.54,1.22,3.8
GCTGCTAGGTCGGGTTGGTCAGCTAACGGGTACG,0.957,0.215,0.167,-0.0966,0.0101,0.409,0.283,0.431
ATCTCTAGCTAAGACTCAGTTCAGTGAAGAACGC,0.502,0.00118,-0.132,0.313,0.0167,0.338,0.471,1.11
CCTTACGGGTCACTGACAGGTTCTAGCATTTGGA,3.15,4.85,4.15,1.95,4.61,2.45,0.145,1.03
GATACAGGGTCAAGGCCTGAGTACGCGTATTGAT,3.54,5.4,5.41,2.19,5.69,3.37,0.931,2.52
CGAACTAGGTCACCGGAAGGTCAAAGTCCGCATG,5.45,8.27,7.14,2.43,6.38,4.36,2.81,4.01
TCTTGTAGATCAATTGAGGTTAAGAAAGTGCGCT,0.953,0.568,0.0458,1.05,0.886,3.84,0.878,0.579
TCTTGTAGATCAATAGAGGCTAAGAAAGTGCGCT,-0.029,0.139,-0.0605,0.703,0.213,0.676,-0.939,-0.123
TCATATAGGTAAAACAGGTGAAAGTCGGCATCTA,0.437,0.572,0.226,1.71,1.1,0.827,0.0853,-0.37
CCTGCTAGGTCAATGGTCAGCCAAAGCAGCTCGC,3.05,3.38,4.35,1.48,2.23,2.06,0.619,-0.16
CCTCGGAAGACAACAGGAGGTCAGAGCTGCCAGA,2.77,1.94,1.99,-0.3,1.69,2.04,0.668,1.28
GCAGACCGGTGAAACGCAGGTAACTCAGGGTGGC,-0.498,-0.367,-0.32,-1.11,-0.345,0.683,-0.854,-0.771

Sequence,PBM binding z-score [1],PBM binding z-score [2],PBM binding z-score [3],PBM binding z-score [4],PBM binding z-score [5],PBM binding z-score [6],PBM binding z-score [7],PBM binding z-score [8]
CCTCGGAGGACAGAAGGTCAGAGTTGTCCGCTTT,3.6,3.24,2.91,0.56,1.73,2.08,0.133,0.396
CCTACTGGGCCAGAGGTCATTGATTCCAATGCTC,4.02,4.51,3.89,1.52,4.88,3.22,1.09,3.61
TAGCCTAGGTCAGATCGGGCCAGTAAACGCTATA,1.72,2.66,3.21,-0.396,1.32,3.89,-0.219,-0.568
AGTCAAAGTTCATTAGGTAACGTAAGATTCAGCT,3.87,5.26,5.92,4.97,4.52,2.59,0.801,5.43
ATCTCTAGGTAAAGTTTAGTGAAAGATCGATAGA,0.401,0.251,0.558,0.303,0.0525,0.362,0.126,0.236
AGTTAAAGTTCAGGACGAGGTAACGTAAAGCACG,3.04,4.5,4.39,3.27,2.72,3.85,1.96,2.43
CATACAGGGTCAGCTAGGCCAGAATAGGGACGGC,3.37,4.33,4.34,1.53,4.26,3.04,1.13,0.805
CGTCGAAGTTCAACTAAGGTAACGTAAAGCACGC,2.89,3.53,3.67,3.86,2.69,4.97,2.11,2.88
GCTTACCGGTCAAAGGTTATAGCATGAATAGAAT,2.62,5.63,3.54,0.541,5.37,2.2,-0.177,0.217
CGTCCAAGGTCAGAAGGTCAGTGAAAGCGACGTG,5.32,7.13,6.77,2.87,5.71,4.12,1.8,2.18
ATCGAAAGGTCGTGAGGTGAATATACAGAAAGGC,3.06,4.98,3.95,1.72,5.61,3.72,1.77,1.24
TCTATTTGTTGATTAGGGCAACCGAAACAGCGGA,0.77,0.864,0.859,1.28,0.492,0.89,0.561,0.505
TGAATGAGGTTATAAGGTCAGGGAACGTTGCAAA,4,5.81,4.21,1.11,5.44,4.24,3.73,1.88
CGAACTAGGGCAGAACAGGACAGTGAAGGATGAT,0.707,0.486,0.757,0.0235,-0.0297,1.58,-0.495,-0.0975
CCTACTGGGCCAAAGGTCATTGCTTCCAATGCTC,4.58,5.56,4.3,1.36,5.91,3.37,0.719,2.42
ATCTCTAGGTAAAGTGCAGTGAAAGATCGATAGA,0.108,0.474,0.497,0.0332,0.222,0.316,-0.174,-0.0309
TGAATGAGGTAAAAGATCAGGGAACGTGGCGTCG,-0.605,0.328,0.294,-0.708,0.851,1.3,-0.2,-0.398
GCTGCTAAGTCAGGTTGGTCAGCTAACGGGTACG,0.212,-0.383,-0.568,-0.027,-0.344,-0.197,-0.581,-0.246
TCGAGTATGTTACCAATGGGGCATTCAGCTTTCT,-0.135,-0.111,-0.492,0.904,-0.0794,-0.318,-0.731,-0.375
GGAACGAGGGCATTCGGGTTGATAGCATGGCGAT,0.654,1.05,1.55,3.18,0.826,2.68,0.0871,4.11
ATCTCTTGGTAACAAGTTCAGTGAAAGAGAGGAC,1.67,0.629,1,1.09,0.531,0.831,0.489,2.61
ACTAGATGGTCAGCTGAGGTCACACACAATTCGG,4.52,4.38,4.75,1.45,4.78,5.09,5.1,3.61
